Values without a mark were called inactive. Calls of active or inactive are those of the source. Calls follow the shape of the dose curve; as a rule, active = well fitted curve in either direction with a large enough effect; inconclusive = small, poorly fitted or top-dose-only effect; inactive = no such curve, though single readings can be large or run the other way.

For the experiment, the target named is Lysosomal alpha-glucosidase (Homo sapiens) (UniProt P10253). Kind of experiment: Confirmation of Inhibitors and Activators of Human alpha-Glucosidase From Spleen Homogenate Using an Alternate Red Fluorescent Susbtrate. Conditions: resorufin-glucoside fluorescence; series mostly up to 62.8 µM; activity change, negative = inhibition: at the top concentration. An excerpt: NIH Chemical Genomics Center [NCGC] NIH Molecular Libraries Probe Production centers Network [MLPCN] MLPCN Grant: 1R03MH084841-01 Assay Submitter (PI): Wei Zheng NCGC Assay Overview: Alpha-glucosidase is responsible for hydrolysis of terminal, non-reducing 1,4-linked alpha-D-glucose residues with release of alpha-D-glucose. It is a lysosomal hydrolase that is required for the degradation of a small percentage (1-3%) of cellular glycogen in human. Deficiency of this enzyme results in glycogen-storage disease type II (GSDII), also referred to as Pompe disease, an autosomal recessive disorder. Structurally normal glycogen is accumulated in lysosomes and cytoplasm in affected patients, primarily in muscle tissues. Excessive glycogen storage within lysosomes may interrupt normal functioning of other organelles and leads to cellular injury. In turn, this leads to enlargement and dysfunction of the entire organ involved (eg, cardiomyopathy and muscle weakness). It has reported that the improper folding and trafficking of alpha-glucosidase resultinged from the genetic mutations may account for a significant number of Pomrope patients. […] We optimized this alpha-glucosidase assay in 1536-well plate format for identifying the novel small molecule inhibitors with the structures other than the sugar analogs in order to develop the new pharmacological chaperones. In particular, this assay is directed towards discovering compounds active in a more natural setting, tissue homogenate, that may have been missed by screens of the purified enzyme under more stringent conditions. This assay attempted to confirm hits from the primary screening using an alternate fluor than the primary screen used.
NCGC Assay Protocol Summary: This is a fluorogenic enzyme assay with Resorufin-alpha-D-glucopyranoside as the substrate and human spleen homogenate containing alpha-glucosidase as the enzyme preparation. Upon hydrolysis of this fluorogenic substrate, the resulting product, resorufin (which excites at 573 nm and emits at 610 nm) can be detected by a fluorescence plate reader. Data were normalized to the controls for basal activity (without enzyme) and 100% activity (with enzyme). The AC50 values were determined from concentration-response data modeled with the standard Hill equation. Assay buffer: 50 mM citric acid (titrated with potassium phosphate to pH 5.0), 0.01% Tween-20 (pH 5.0 is an optimal condition for this enzyme assay) 1536-well assay protocol for the alpha-glucosidase from human spleen homogenate: (1) Add 2 ul/well spleen homogenate (1 ug) (2) Add 23 nL compounds in DMSO solution. The final titration was 0.5 nM to 58 uM. (3) Add 2 ul of substrate (1 mM final) (4) Incubate at 37 C for 40 min (5) Add 2 ul stop solution (1M NaOH and 1M Glycine mixture, pH 10) (6) Detect the assay plate in a ViewLux plate reader (PerkinElmer) with […]. Keywords: Alpha-glucosidase, Pompe Disease, pharmacological chaperone, chaperone therapy, high throughput screening, alpha-glucosidase inhibitor, MLSMR, MLSCN, NIH Roadmap, qHTS and NCGC
As to `CC(=O)c1ccc(N2CCN(S(=O)(=O)c3ccc4[nH]c(=O)[nH]c4c3)CC2)cc1`, the “activity change, negative = inhibition” value was -4.25%.
Regarding `O=C1Cc2cc(S(=O)(=O)N3CCN(c4cccc(C(F)(F)F)c4)CC3)ccc2N1`, the Potency was 8.41 µM [inhibitor] (active).
Still for that read-out and setting: in the case of `CCCN1CNc2c(c(=O)[nH]c(=S)n2CCc2cc(C)ccc2C)C1` it was 8.91 µM (active).
Still for that read-out and setting: as for `CCCN1CNc2c(c(=O)[nH]c(=S)n2CCc2ccc(OC)c(OC)c2)C1`, the figure is 8.91 µM (active).
Turning to `CC(=O)c1ccc(N2CCN(S(=O)(=O)c3ccc4c(c3)CCCN4C(C)=O)CC2)cc1`, the “activity change, negative = inhibition” value is 10.5%.
As for `CCCN1CNc2c(c(=O)[nH]c(=S)n2CCc2c(Cl)cccc2Cl)C1`, the Potency was 5.01 µM (active).
On the same count and under the same terms, as for `CCCN1CNc2c(c(=O)[nH]c(=S)n2CCc2cccc(OC)c2OC)C1`, the figure is 15.8 µM (active).
On the same count and under the same terms, in the case of `CCCN1CNc2c(c(=O)[nH]c(=S)n2CCc2cc(Cl)ccc2Cl)C1` it was 10 µM (active).
On to `COc1ccc(C#Cc2cnc(Cl)c3cncnc23)cc1OC`, for which the “activity change, negative = inhibition” value was 7.5%.
For the compound `CC(=O)c1ccc(N2CCN(S(=O)(=O)c3ccc(N4CCCC4=O)cc3)CC2)cc1`, the “activity change, negative = inhibition” value was 2.9%.
On to `COc1ccc(CCn2c3c(c(=O)[nH]c2=S)CN(CC(C)C)CN3)cc1OC`, for which the Potency was 6.31 µM (active).

These data come from PubChem BioAssay AID2111 (National Center for Advancing Translational Sciences (NCATS), 2009).
